Results as given in PubChem BioAssay (NCI).
This is part of a sample that, as a whole, favours compounds with a hit. Of some 79,000 tested, about 15% had one in any assay. Rule as the data show it: active = growth inhibition above about 70%; inactive = the rest.

How the values were obtained:
[1] = NCI Yeast Anticancer Drug Screen. Data for the rad50 strain (AID 155);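 also: 0% = growth of vehicle-only cultures of the same strain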; settings: S. cerevisiae rad50 strain growth inhibition; at 50.0 µM; hits give high values
Method in brief: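 Inhibition values express reduced yeast growth in compound-treated cultures relative to vehicle-treated controls.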

[2] = NCI Yeast Anticancer Drug Screen. Data for the mec2-1 strain (AID 157); settings: S. cerevisiae mec2-1 strain, at 50.0 µM, hits give high values
Method in brief: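 Each compound was tested on mec2-1 yeast, a strain altered in DNA damage repair or cell cycle control. Growth inhibition is reported relative to vehicle.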

[3] = NCI Yeast Anticancer Drug Screen. Data for the sgs1 mgt1 strain (AID 161);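 also: 0% = growth of cultures given vehicle only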; settings: S. cerevisiae sgs1 mgt1 strain, at 50.0 µM, hits give high values
Method in brief: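 Genetically altered yeast, compound exposure, growth inhibition relative to vehicle.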

[4] = NCI Yeast Anticancer Drug Screen. Data for the cln2 rad14 strain (AID 165);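 also: 0% = growth equal to vehicle treated cultures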; settings: S. cerevisiae cln2 rad14 strain, at 50.0 µM, hits give high values
Method in brief: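 Test compounds were added to cln2 rad14 yeast cultures; inhibition of growth was then determined by comparison with vehicle treatment.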

[5] = NCI Yeast Anticancer Drug Screen. Data for the bub3 strain (AID 167); settings: S. cerevisiae bub3 mutant strain, at 50.0 µM, hits give high values
Method in brief: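 Steps: expose the mutant yeast strain to compound; grow alongside vehicle-treated cultures; measure growth; express inhibition against the vehicle cultures.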

[6] = NCI Yeast Anticancer Drug Screen. Data for the mlh1 rad18 strain (AID 175); settings: S. cerevisiae mlh1 rad18 strain growth inhibition; at 50.0 µM; hits give high values
Method in brief: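 Inhibition values reflect reduced growth of mutant yeast versus vehicle-treated controls following compound exposure; the mutations affect DNA damage repair.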

Measured: growth inhibition

CC(C)CNC(=O)Cn1c2c(c3ccccc31)CCCC2
inactive: [1] -4.5% | [2] -32.7% | [3] 1.4% | [4] 3.75% | [5] -14.8% | [6] -10.8%

O=C(O)c1cnc2cc3c(cc2c1Nc1cccc(C(F)(F)F)c1)OCO3
inactive: [1] 29% | [2] -8.85% | [3] 5.15% | [4] 6.7% | [5] 29.4% | [6] 4.05%

O=C(O)CCc1ccc(NC(=O)CCl)cc1
inactive: [1] 4.05% | [2] 14.6% | [3] 17.3% | [4] 8.35% | [5] 5.45% | [6] 14.7%

NC(=O)NC(Cc1ccccc1)(C(=O)O)c1ccccc1 (centres undefined)
inactive: [1] 6.55% | [2] 6.15% | [3] 35.9% | [4] -0.75% | [5] 24.4% | [6] 20.4%

O=C1OCC=C1COC1OC(CO)C(O)C(O)C1O (centres undefined)
inactive: [1] -6.35% | [2] 3.55% | [3] -12.8% | [4] 5.05% | [5] -11.9% | [6] -41.7%

COc1cc2oc(-c3ccc(O)cc3)cc(=O)c2c(OC)c1OC
inactive: [1] -4.35% | [2] -5.95% | [3] -2.35% | [4] -26.7% | [5] 17.9% | [6] 12.3%

CS(=O)(=O)OCC1OC(n2ccc(NC(=O)c3ccccc3)nc2=O)CC1OS(C)(=O)=O (centres undefined)
inactive: [1] 0.5% | [2] -16.9% | [3] -5.8% | [4] -11.7% | [5] -14.8% | [6] -4%

Cc1ccc(NC(=NCCCN(C)C)C(c2ccccc2)c2ccccc2)cc1
inactive: [1] -2.7% | [2] -0.25% | [3] -5.4% | [4] 0.4% | [5] 11.4% | [6] 13.4%

O=S=C(c1ccccc1)N1CCc2ccccc21
inactive: [1] 22.4% | [2] 3.75% | [3] 12.1% | [4] 7.15% | [5] 18.4% | [6] 22.7%

COc1ccc(-c2cc(-c3ccccc3)c(C#N)c(=O)[nH]2)cc1
inactive: [1] 22.9% | [2] 5.85% | [3] 17.4% | [4] 17% | [5] 6.3% | [6] 21%

CCOC(=O)C(C(=O)CC(C)C)C(C)C (centres undefined)
inactive: [1] -15.9% | [2] -25.2% | [3] 1.1% | [4] -30.4% | [5] 2.95% | [6] -5.7%

O=C(NCCO)Nc1ccccc1F
inactive: [1] 10.2% | [2] 3.65% | [3] -3.65% | [4] -27.3% | [5] -7.75% | [6] 5.55%

CCN(Cc1ccc(C(=O)OC)cc1)c1cccc(NC(C)=O)c1
inactive: [1] 33.5% | [2] 6.7% | [3] 29.9% | [4] -9.7% | [5] 20.3% | [6] 34%

CCCCSc1nc2ccccc2c(=O)[nH]1
inactive: [1] -10.7% | [2] -13% | [3] -4.6% | [4] 13.3% | [5] 9.3% | [6] 3.1%

C=C1c2c(cc3c(c2O)c(=O)c2ccccc2n3C)OC1(C)C
inactive: [1] -31.2% | [2] -36.6% | [3] -23.1% | [4] -24.3% | [5] -25.8% | [6] -25.4%

CC(=O)N(C)N=Nc1ccc(C(F)(F)F)cc1
inactive: [1] -7.7% | [2] -12.7% | [3] -9% | [4] -30.1% | [5] -5.8% | [6] -4.5%

Nc1nc2nc(Br)[nH]c2c(=O)[nH]1
inactive: [1] -5.5% | [2] -7.9% | [3] -29.3% | [4] -17.2% | [5] -14.2% | [6] -33.9%

CCC(=O)C(C)C1(C(=O)OC)NC(=S)NC(=O)C1C#N (centres undefined)
inactive: [1] 5.4% | [2] -4.75% | [3] -15.8% | [4] -6.4% | [5] -22.1% | [6] -6.1%

CC[N+](C)(CC)CCOC(=O)C(c1ccccc1)C(O)C1CC=CCC1 (centres undefined)
inactive: [1] 7.15% | [2] -6.3% | [3] -5.65% | [4] -30.6% | [5] -1.45% | [6] 2.3%
